According to PubChem BioAssay (NCATS):
For part of these data: Entries with a potency or affinity are not part of this list. Active and inactive are the calls of the source. How the calls were made is not given here.

Columns and labels:
[1] = Ebola virus entry assay, green fluorescence channel
[2] = Ebola virus entry assay, blue channel fluorescence
[3] = Ebola virus entry assay, ratio channel
[4] = Ebola virus entry assay, green channel fluorescence
[5] = Ebola virus entry assay, reporter ratio channel; Channel type: primary
[6] = Ebola virus entry assay, blue channel (ratio component)
Wherever efficacy is given: 0% is about no effect.

CCOC(=O)C1=C[C@]2(CC)CCCN3CCc4c(n1c1ccccc41)[C@@H]32
active: AC50 [2] 12.6 µM | AC50 [3] 17.8 µM | AC50 [5] 17.8 µM
inactive: efficacy [1] -42.6% | outcome [4]

CCc1cc2cc(OC)c(OC)cc2c(Cc2ccccc2)n1
inactive: efficacy [1] 32.1% | outcome [3] | outcome [4]
active: AC50 [2] 25.1 µM | AC50 [5] 31.6 µM

Cc1c(-c2ccccc2)oc2c(C(=O)OCCN3CCCCC3)cccc2c1=O
inactive: efficacy [1] -55.6% | outcome [2] | outcome [3] | outcome [4] | outcome [5]

COc1cc([C@H]2Oc3cc([C@H]4Oc5cc(O)cc(O)c5C(=O)[C@@H]4O)ccc3O[C@@H]2CO)ccc1O
active: AC50 [2] 39.8 µM | AC50 [5] 44.7 µM
inactive: efficacy [1] 13.5% | outcome [3] | outcome [4]

CCCCC1C(=O)N(c2ccccc2)N(c2ccccc2)C1=O
inactive: efficacy [1] -25% | outcome [2] | outcome [3] | outcome [4] | outcome [5]

CCOC(=O)c1ccc(OC(=O)CCCCCN=C(N)N)cc1
inactive: efficacy [1] -11.5% | outcome [2] | outcome [3] | outcome [4] | outcome [5]

CC1(C)O[C@@H]2C[C@H]3[C@@H]4CCC5=CC(=O)CC[C@]5(C)[C@@]4(F)[C@@H](O)C[C@]3(C)[C@]2(C(=O)CCl)O1
active: AC50 [2] 12.6 µM | AC50 [3] 10 µM | AC50 [5] 10 µM
inactive: efficacy [1] 53.9% | outcome [4]

C[N+]1(CC2COC(c3ccccc3)(c3ccccc3)O2)CCCCC1 (stereo not drawn)
inactive: efficacy [1] 25% | outcome [2] | outcome [3] | outcome [4] | outcome [5]

C/C=C(/C(=C/C)c1ccc(O)cc1)c1ccc(O)cc1
inactive: efficacy [1] -16.1% | outcome [3] | outcome [4] | outcome [5]
active: AC50 [2] 28.2 µM

CC(Cc1cccc(C(F)(F)F)c1)NCCOC(=O)c1ccccc1 (stereo not drawn)
inactive: efficacy [1] 23% | outcome [4]
active: AC50 [2] 31.6 µM | AC50 [3] 28.2 µM | AC50 [5] 28.2 µM

Oc1ccc(Cl)cc1Sc1cc(Cl)ccc1O
inactive: efficacy [1] -28.7% | outcome [4]
active: AC50 [2] 10 µM | AC50 [3] 15.8 µM | AC50 [5] 15.8 µM

O=C(O)Cc1ccc(CCNS(=O)(=O)c2ccc(Cl)cc2)cc1
inactive: efficacy [1] 18.5% | outcome [2] | outcome [3] | outcome [4] | outcome [5]

CN(Cc1cc(Br)cc(Br)c1N)C1CCCCC1
inactive: efficacy [1] 17.3% | outcome [4]
active: AC50 [2] 22.4 µM | AC50 [3] 20 µM | AC50 [5] 20 µM

CC(C)=CCOc1ccc(/C=C/C(=O)c2ccc(OCC=C(C)C)cc2OCC(=O)O)cc1
inactive: efficacy [1] -15.5% | outcome [2] | outcome [3] | outcome [4] | outcome [5]

CC(=O)Oc1ccc2c(c1)CC[C@@H]1[C@@H]2CC[C@]2(C)[C@@H](O)CC[C@@H]12
active: AC50 [2] 35.5 µM | AC50 [3] 22.4 µM | AC50 [5] 22.4 µM
inactive: efficacy [1] 11.1% | outcome [4]

Cc1c(C)n(CCN(C)C)c2ccc(C(=O)OCCN(C)C)cc12
inactive: efficacy [1] -26.4% | outcome [4]
active: AC50 [2] 2.24 µM | AC50 [3] 2.51 µM | AC50 [5] 2.51 µM

CC(C)(Cc1c[nH]c2ccccc12)NCC(O)COc1ccccc1C#N (stereo not drawn)
active: AC50 [2] 35.5 µM | AC50 [3] 25.1 µM | AC50 [5] 25.1 µM
inactive: efficacy [1] 48.7% | outcome [4]

CN(C)CCN1C(=O)c2ccccc2N(C)c2ccccc21
inactive: efficacy [1] -25.3% | outcome [3] | outcome [4]
active: AC50 [2] 39.8 µM | AC50 [5] 39.8 µM

CN(Cc1ccc(C(C)(C)C)cc1)Cc1cccc2ccccc12
inactive: efficacy [1] -29.5% | outcome [3] | outcome [4]
active: AC50 [2] 35.5 µM | AC50 [5] 39.8 µM

CCOC(=O)[C@H](CCc1ccccc1)N[C@H]1CS[C@H](c2cccs2)CN(CC(=O)O)C1=O
inactive: efficacy [1] 24% | outcome [2] | outcome [3] | outcome [4] | outcome [5]

COCCc1ccc(OCC2CO2)cc1 (stereo not drawn)
inactive: efficacy [1] 25.5% | outcome [2] | outcome [3] | outcome [4] | outcome [5]

Oc1ccc(Cl)cc1Cc1cc(Cl)ccc1O
active: AC50 [2] 3.55 µM | AC50 [3] 11.2 µM | AC50 [5] 11.2 µM
inactive: efficacy [1] 31.6% | outcome [4]

Cc1cc(N)c2cc(NC(=O)Nc3ccc4nc(C)cc(N)c4c3)ccc2n1
active: AC50 [2] 22.4 µM | AC50 [3] 20 µM | AC50 [5] 20 µM
inactive: efficacy [1] 18% | outcome [4]

Cc1ccc(C(=O)Nc2ccc(S(=O)(=O)O)c3cc(S(=O)(=O)O)cc(S(=O)(=O)O)c23)cc1NC(=O)c1cccc(NC(=O)Nc2cccc(C(=O)Nc3cc(C(=O)Nc4ccc(S(=O)(=O)O)c5cc(S(=O)(=O)O)cc(S(=O)(=O)O)c45)ccc3C)c2)c1
inactive: efficacy [1] 21.5% | outcome [4]
active: AC50 [2] 39.8 µM | AC50 [3] 20 µM | AC50 [5] 20 µM

CCC(C)(C)c1ccc(CC(C)CN2C[C@@H](C)O[C@@H](C)C2)cc1 (stereo partly drawn)
active: AC50 [2] 39.8 µM | AC50 [5] 39.8 µM
inactive: efficacy [1] -29.5% | outcome [3] | outcome [4]

C#CC1(O)CC[C@H]2[C@@H]3CCC4=CCCC[C@@H]4[C@H]3CC[C@@]21C (stereo partly drawn)
active: AC50 [2] 22.4 µM | AC50 [3] 22.4 µM | AC50 [5] 22.4 µM
inactive: efficacy [1] 7.54% | outcome [4]

CCCC(=O)O[C@]1(C(=O)CCl)[C@@H](C)C[C@H]2[C@@H]3CCC4=CC(=O)C=C[C@]4(C)[C@@]3(F)C(=O)C[C@@]21C
active: AC50 [2] 35.5 µM | AC50 [3] 20 µM | AC50 [5] 20 µM
inactive: efficacy [1] 17% | outcome [4]

N=C(N)c1ccc2cc(OC(=O)c3ccc(N=C(N)N)cc3)ccc2c1
inactive: efficacy [1] 15% | outcome [2] | outcome [3] | outcome [4] | outcome [5]

CN(C)CCN(Cc1cccs1)c1ccccn1
inactive: efficacy [1] 21.2% | outcome [4]
active: AC50 [2] 31.6 µM | AC50 [3] 17.8 µM | AC50 [5] 17.8 µM

CCN(CC)CCNC(C(=O)OCCC(C)C)c1ccccc1 (stereo not drawn)
inactive: efficacy [1] 47.8% | outcome [4]
active: AC50 [2] 31.6 µM | AC50 [3] 22.4 µM | AC50 [5] 22.4 µM

CCOC(=O)c1cccc(N)c1
inactive: efficacy [1] 16.6% | outcome [2] | outcome [3] | outcome [4] | outcome [5] | outcome [6]

C[C@]12CC[C@@H]3c4ccc(O)cc4CC[C@H]3[C@@H]1CCC2=O
active: AC50 [2] 3.55 µM | AC50 [3] 10 µM | AC50 [5] 10 µM
inactive: efficacy [1] 55% | outcome [4]

C#C[C@]1(O)CC[C@H]2[C@@H]3CCc4cc(O)ccc4[C@H]3CC[C@@]21C
active: AC50 [2] 11.2 µM | AC50 [3] 11.2 µM | AC50 [5] 11.2 µM
inactive: efficacy [1] -19.9% | outcome [4]

O=C(OCC(O)CO)c1ccccc1Nc1ccnc2c(C(F)(F)F)cccc12 (stereo not drawn)
inactive: efficacy [1] 31.1% | outcome [2] | outcome [3] | outcome [4] | outcome [5] | outcome [6]

O=c1oc2c(O)c(O)cc3c(=O)oc4c(O)c(O)cc1c4c23
active: AC50 [2] 11.2 µM | AC50 [3] 11.2 µM | AC50 [5] 11.2 µM
inactive: efficacy [1] 33.8% | outcome [4]

CC(=O)Oc1ccc(C(c2ccc(OC(C)=O)cc2)c2ccccn2)cc1
inactive: efficacy [1] -19% | outcome [2] | outcome [3] | outcome [4] | outcome [5]

Cc1cccc(OCC(O)CNC(C)(C)C)c1C (stereo not drawn)
inactive: efficacy [1] -12.5% | outcome [3] | outcome [4]
active: AC50 [2] 39.8 µM | AC50 [5] 39.8 µM

O=C(/C=C/c1ccc(O)c(O)c1)O[C@@H]1C[C@@](OC(=O)/C=C/c2ccc(O)c(O)c2)(C(=O)O)C[C@@H](O)[C@@H]1O
inactive: efficacy [1] 21.8% | outcome [4]
active: AC50 [2] 28.2 µM | AC50 [3] 20 µM | AC50 [5] 20 µM

O=S1(=O)c2cccc3cccc(c23)N1CCCN1CCN(c2ccc(F)cc2)CC1
active: AC50 [2] 25.1 µM | AC50 [3] 25.1 µM | AC50 [5] 25.1 µM
inactive: efficacy [1] -13.1% | outcome [4]

CN1CCN(c2cc3c(cc2F)c(=O)c(C(=O)O)cn3-c2ccc(F)cc2)CC1
inactive: efficacy [1] 8.5% | outcome [2] | outcome [3] | outcome [4] | outcome [5]

CCOc1ccc2nc(S(N)(=O)=O)sc2c1
inactive: efficacy [1] 31.6% | outcome [2] | outcome [3] | outcome [4] | outcome [5]

COc1cc(C(=S)N2CCOCC2)ccc1O
inactive: efficacy [1] -16.3% | outcome [2] | outcome [3] | outcome [4] | outcome [5] | outcome [6]

CCN(CC)CCSC(=O)C(c1ccccc1)c1ccccc1
inactive: efficacy [1] -29.7% | outcome [3] | outcome [4]
active: AC50 [2] 31.6 µM | AC50 [5] 39.8 µM

Nc1ccc(N=Nc2ccccc2)c(N)n1
inactive: efficacy [1] -23.7% | outcome [3] | outcome [4]
active: AC50 [2] 39.8 µM | AC50 [5] 39.8 µM

COc1ccccc1N1CCN(CCCNc2cc(=O)n(C)c(=O)n2C)CC1
inactive: efficacy [1] 43.6% | outcome [3] | outcome [4]
active: AC50 [2] 28.2 µM | AC50 [5] 39.8 µM

CC(C)(C)C(=O)C(Oc1ccc(Cl)cc1)n1ccnc1 (stereo not drawn)
active: AC50 [2] 39.8 µM | AC50 [5] 39.8 µM
inactive: efficacy [1] 12.3% | outcome [3] | outcome [4]

CC1(c2ccccc2)OC(C(=O)O)=CC1=O (stereo not drawn)
inactive: efficacy [1] -18.5% | outcome [2] | outcome [3] | outcome [4] | outcome [5]

CC[C@H](c1ccc(O)cc1)[C@@H](CC)c1ccc(O)cc1
active: AC50 [2] 20 µM | AC50 [3] 25.1 µM | AC50 [5] 25.1 µM
inactive: efficacy [1] -12.4% | outcome [4]

C=CCOc1cc(Cl)ccc1C(=O)NCCN(CC)CC
active: AC50 [2] 14.1 µM | AC50 [3] 15.8 µM | AC50 [5] 15.8 µM
inactive: efficacy [1] -28.4% | outcome [4]

C[C@]12CC[C@@H]3c4ccc(O)cc4CC[C@H]3[C@@H]1C[C@@H](O)[C@@H]2O
active: AC50 [2] 20 µM | AC50 [5] 35.5 µM
inactive: efficacy [1] -24.2% | outcome [3] | outcome [4]

CC(C)NCC(O)COc1ccc(COCCOC(C)C)cc1 (stereo not drawn)
active: AC50 [2] 15.8 µM | AC50 [3] 12.6 µM | AC50 [5] 12.6 µM
inactive: efficacy [1] 22.5% | outcome [4]
